Tests used:
Conditions in all cases: Compound Concentration (nM):1000
STK33 = tested on: STK33
STK35 = tested on: STK35
STK36 = tested on: STK36
STK39 = tested on: STK39
SYK = tested on: SYK
SgK110 = tested on: SgK110
TAK1 = tested on: T1, TAK1
T1 construct: gene MAP3K7

TAOK1 = tested on: TAOK1
TAOK2 = tested on: TAOK2
TAOK3 = tested on: TAOK3
TBK1 = tested on: TBK1
TEC = tested on: TEC
TESK1 = tested on: TESK1
TGFBR1 = tested on: TGFBR1
TGFBR2 = tested on: TGFBR2
TIE1 = tested on: TIE1
TIE2 = tested on: T2, TIE2
T2 construct: gene TEK

TLK1 = tested on: TLK1
TLK2 = tested on: TLK2
TNIK = tested on: TNIK
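Further: KINOMEscan scanMAX binding as percent activity remaining versus control; lower means stronger binding.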

SMILES	Percent Control (STK33) [%]	Percent Control (STK35) [%]	Percent Control (STK36) [%]	Percent Control (STK39) [%]	Percent Control (SYK) [%]	Percent Control (SgK110) [%]	Percent Control (TAK1) [%]	Percent Control (TAOK1) [%]	Percent Control (TAOK2) [%]	Percent Control (TAOK3) [%]	Percent Control (TBK1) [%]	Percent Control (TEC) [%]	Percent Control (TESK1) [%]	Percent Control (TGFBR1) [%]	Percent Control (TGFBR2) [%]	Percent Control (TIE1) [%]	Percent Control (TIE2) [%]	Percent Control (TLK1) [%]	Percent Control (TLK2) [%]	Percent Control (TNIK) [%]
COc1cc(C=NNc2ncnc3c2cnn3-c2ccccc2)ccc1O [GW513184X]	100	80	82	100	38	100	59	100	100	95	95	90	100	79	100	74	65	100	100	84
COc1cc(/C=N/Nc2ncnc3[nH]ncc23)ccc1O [GW578748X]	95	100	57	60	51	100	32	51	80	77	50	100	94	100	87	100	100	86	76	94
CCS(=O)(=O)c1ccc(OC)c(Nc2ncc(-c3cccc(F)c3)o2)c1 [GW621970X]	95	100	100	100	81	100	100	87	100	100	100	100	89	100	52	69	100	100	86	82
COc1ccc(COc2ccc(Cc3cnc(N)nc3N)cc2OC)cc1 [GW632580X]	100	100	74	91	100	100	97	100	100	100	99	100	99	100	100	100	100	92	100	100
O=C(Nc1n[nH]c2nc(-c3ccc(O)cc3)c(Br)cc12)C1CC1 [SB-725317]	96	100	100	99	100	100	95	1	2.6	2.6	86	100	100	100	100	100	100	100	100	72
CC1=C(C(=O)Nc2ccc3[nH]ncc3c2)C(c2ccc3ccccc3c2)CC(=O)N1 (stereo not shown) [GSK270822A]	95	99	100	71	74	100	81	76	96	93	81	90	99	85	100	80	96	89	100	85
CC(C)COC(=O)c1ccc2c(c1)/C(=C/Nc1ccc(S(N)(=O)=O)cc1)C(=O)N2 [GW416981X]	24	100	100	100	100	100	21	85	100	99	17	100	100	100	42	100	100	100	95	58
COc1cc(N2CCN(C(C)C)CC2)ccc1Nc1nc(Nc2ccc(F)cc2C(=O)NC[C@@H](O)CO)c2cc[nH]c2n1 [GSK1392956A]	1.5	100	100	65	92	100	100	67	100	100	100	100	92	100	100	100	100	83	92	72
NS(=O)(=O)c1ccc(N/N=C2\C(=O)Nc3ccc(-c4cnco4)cc32)cc1 [GW276655]	100	99	100	88	100	73	32	86	95	98	63	100	77	100	100	73	100	96	66	26
COc1ccccc1-c1cc(/C=C2\C(=O)Nc3ncc(Br)cc32)cc(Br)c1O [GW442130X]	100	100	100	67	100	100	81	93	100	89	100	100	100	100	87	100	95	100	100	71
Cc1cc(O)cc(C)c1/C=C/c1cncc(C(N)=O)c1 [GW435821X]	94	69	100	100	74	100	100	74	91	98	100	100	100	84	81	100	100	100	100	100
CCc1ccc(Oc2nccc(-c3c(-c4ccc(F)cc4)ncn3C3CCNCC3)n2)cc1 [SB-242719]	92	100	82	81	85	100	96	82	93	95	65	100	99	96	100	100	100	91	100	66
COc1ccc2cc(-c3c(-c4ccncc4)nc(-c4ccc(S(C)(=O)=O)cc4C)n3C)ccc2c1 [SB-633825]	89	57	82	66	78	85	80	84	77	74	65	66	91	9.7	86	3.8	2.4	94	100	54
COc1cccc(-n2ncc3c(N/N=C/c4ccncc4)ncnc32)c1 [GW784752X]	100	100	96	100	79	100	97	39	97	91	100	100	85	36	100	100	100	89	93	97
NS(=O)(=O)c1ccc(N/N=C2\C(=O)Nc3ccc(C(=O)NCc4ccncc4)cc32)cc1 [GW300657X]	87	93	97	74	73	100	29	84	99	100	33	100	100	100	100	85	100	71	75	82
O=C1Nc2ccc(C(=O)c3ccco3)cc2C1=Cc1cc(Cl)c(O)c(Cl)c1 [GW406108X]	86	100	87	81	100	100	30	40	100	85	40	100	100	99	58	100	100	94	97	24
COC(=O)Nc1nc2ccc(Oc3ccc(NC(=O)Nc4cc(C(F)(F)F)ccc4F)cc3)cc2s1.Cl [GW693917A]	44	86	100	87	98	100	5.8	84	86	93	69	78	77	100	92	3.1	0.6	87	100	74
COc1cc2ncn(-c3cc(O[C@H](C)c4ccccc4Cl)c(C(N)=O)s3)c2cc1OC [GSK237701A]	100	90	98	94	78	100	78	54	79	71	80	100	100	72	100	13	97	96	98	99
Cl.O=C(Nc1ccc(Oc2ccc3[nH]c(NC(=O)c4ccccc4)nc3c2)cc1)Nc1cc(C(F)(F)F)ccc1F [GW709042A]	29	95	100	100	99	100	58	90	91	98	88	100	96	100	100	2.3	7.5	100	86	100
NS(=O)(=O)c1ccc(Nc2ncc(-c3ccccc3)o2)cc1 [GW572399X]	100	100	100	100	93	100	100	72	97	86	100	99	100	100	100	100	100	63	47	52

Reference: paper PMC7826789 (International Journal of Molecular Sciences, 2021)
